RGS8-Gao: RGS8-Galphao binding modulators, primary screen, biochemical, multiplexed bead flow cytometry; Guanine nucleotide-binding protein G(o) subunit alpha (Homo sapiens), P09471; actives lie on both sides; response (percent of control binding), % at 10 µM; hit rate 0.34% among 220,000; in the data active = response below about 60% or above about 140%; inactive = in between;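 note: Galphao activated as the GDP aluminium fluoride complex binding bead-coupled RGS8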
Target sequence (P09471 whole entry, looked up): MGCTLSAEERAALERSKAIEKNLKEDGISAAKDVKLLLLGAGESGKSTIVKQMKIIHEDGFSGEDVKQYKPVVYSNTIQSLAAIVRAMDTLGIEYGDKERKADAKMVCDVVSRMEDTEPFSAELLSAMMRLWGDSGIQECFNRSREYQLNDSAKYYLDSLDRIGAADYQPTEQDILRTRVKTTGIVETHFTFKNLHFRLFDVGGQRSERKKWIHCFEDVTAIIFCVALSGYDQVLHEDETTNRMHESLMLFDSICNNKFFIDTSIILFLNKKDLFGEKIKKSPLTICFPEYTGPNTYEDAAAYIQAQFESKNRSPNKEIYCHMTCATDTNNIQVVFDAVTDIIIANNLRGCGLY
GSH fluor: compound fluorescence on glutathione beads, profiling panel, artefact control, biophysical, 488/530 nm, flow cytometry | GSH beads flow cytometry, compound fluorescence 488/530 nm; active compounds read high | fluorescence (KMESF) at 10 µM | hit rate 0.25% among 190,000 | AID 1776, 2009; in the data active = fluorescence above about 89;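 note: glutathione beads carrying GST-tagged Bcl family fusion proteins plus one bare bead set; values are compound well signal with DMSO vehicle wells as background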
RGS4-Gao reg: modulators of RGS4 binding to Galphao, primary screen, biochemical, multiplexed bead flow cytometry | Guanine nucleotide-binding protein G(o) subunit alpha (Homo sapiens), P09471 | binding response (% of control), % at 10 µM | hit rate 0.33% among 220,000 | actives lie on both sides; in the data active = binding response below about 49% or above about 150%; inactive = in between;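 note: fluorescent Galphao activated with aluminum fluoride binding bead-coupled RGS4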
RGS7-Gao: RGS7-Galphao binding modulators, primary screen, biochemical, multiplexed bead flow cytometry. binding response (% of control), % at 10 µM. actives lie on both sides. hit rate 0.35% among 220,000. Guanine nucleotide-binding protein G(o) subunit alpha (Homo sapiens), P09471; in the data active = binding response below about 49% or above about 150%; inconclusive = no clear call, values can overlap the other calls; inactive = in between;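 note: fluorescent Galphao held in activated GDP-AlF4 state binding bead-coupled RGS7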
Avidin bead fluor: green autofluorescence of compounds with avidin beads – biophysical, 488/530 nm, flow cytometry, artefact control, profiling panel; compound fluorescence 488/530 nm; active compounds read high; fluorescence (KMESF) at 10 µM; hit rate 0.38% among 220,000; in the data active = fluorescence above about 47
RGS16-Gao: modulators of RGS16 binding to Galphao, primary screen, biochemical, human proteins, multiplexed bead flow cytometry | Regulator of G-protein signaling 16 (Homo sapiens) + Guanine nucleotide-binding protein … | bead-based flow cytometry RGS16-Galphao binding, fluorescence; actives lie on both sides | binding response (% of control), % at 10 µM | hit rate 0.38% among 220,000 | AID 1441, 2008;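 note: Galphao activated by GDP with aluminum fluoride before binding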
RGS4-Gao HTS: modulators of RGS–Galpha-o binding, primary screen, biochemical, multiplexed beads, flow cytometry, RGS4/7/8/16/19 | RGS4–Galpha-o binding response, % at 10 µM | AID 1504, 2009 | multiplexed bead flow cytometry | shares compounds with RGS16-Gao | hit rate 99% among 1,600;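 note: fluorescently labeled Galpha-o bound to GDP with aluminium fluoride binding biotinylated RGS beads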
Target sequence (P09471 whole entry, looked up): as above
Target sequence (P49798 whole entry, looked up): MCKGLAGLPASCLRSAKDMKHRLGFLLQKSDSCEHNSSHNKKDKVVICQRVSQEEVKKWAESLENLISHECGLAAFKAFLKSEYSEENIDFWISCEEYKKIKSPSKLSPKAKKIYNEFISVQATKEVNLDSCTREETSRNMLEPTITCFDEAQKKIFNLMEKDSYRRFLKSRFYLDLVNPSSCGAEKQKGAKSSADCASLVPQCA
Avidin counter: disruption of biotin probe capture by avidin, counter-screen for RGS protein interaction modulators, biochemical, flow cytometry, bead-based; 1,700 tested, under 10 active; shares compounds with RGS16-Gao; inhibition, % at 10 µM; streptavidin beads, fluorescein-biotin binding;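 active = inhibition above 50%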;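 note: median green fluorescence of gated singlet beads compared with DMSO control wells; 0% = DMSO wells and 100% = complete loss of bead fluorescence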
RGS8-Gao single: RGS8-Galphao binding modulators, confirmation, biochemical, multiplexed bead flow cytometry, single concentration; shares compounds with RGS16-Gao; bead-based flow cytometry RGS8-Galphao binding, fluorescence; actives lie on both sides; binding response (% of control), % at 10 µM; hit rate 3% among 1,700; AID 1836, 2009; in the data active = binding response below about 72% or above about 130%; inactive = in between;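 note: Galphao activated as GDP AlF4 complex before binding bead RGS8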
RGS7-Gao confirm: RGS7-Galphao binding modulators, confirmation, biochemical, multiplexed bead flow cytometry, single concentration. shares compounds with RGS16-Gao. bead-based flow cytometry RGS7-Galphao binding; actives lie on both sides. response (percent of control binding), % at 10 µM. hit rate 7.8% among 1,700. AID 1837, 2009; in the data active = response below about 75% or above about 130%; inactive = in between;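 note: fluorescent Galphao activated with GDP and aluminum fluoride binding bead-coupled RGS7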
RGS16-Gao single: modulators of RGS16-Galphao protein binding, confirmation, biochemical, single concentration, multiplexed bead flow cytometry; shares compounds with RGS16-Gao; AID 1838, 2009; response (% of control binding), % at 10 µM; hit rate 4% among 1,700; bead-based flow cytometry; actives lie on both sides; in the data active = response below about 74% or above about 130%; inactive = in between;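 note: Galphao activated as the GDP aluminium fluoride complex binding bead-coupled RGS16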
RGS4-Gao confirm: modulators of RGS4-Galphao protein binding, confirmation, biochemical, single concentration, multiplexed bead flow cytometry | AID 1840, 2009 | binding response (% of control), % at 10 µM | shares compounds with RGS16-Gao | actives lie on both sides | hit rate 4% among 1,700; in the data active = binding response below about 74% or above about 130%; inactive = in between
RGS19-Gao single: regulators of RGS19-Galphao binding, confirmation, biochemical, single point, multiplexed bead flow cytometry; shares compounds with RGS16-Gao; AID 1841, 2009; bead-based flow cytometry RGS19-Galphao binding; actives lie on both sides; hit rate 5% among 1,700; response (percent of control binding), % at 10 µM; in the data active = response below about 50% or above about 160%; inactive = in between;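 note: 100% = no compound control and 0% = blank background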
The depositor's hits bear a star; ? = inconclusive; . = no result given; [ ] = dose if it differs, or a comment. This is a sample that favours compounds with a hit; in the whole collection about 1.2% have one here. Unless noted, the rule behind the calls is not given here.

SMILES	RGS8-Gao	GSH fluor	RGS4-Gao reg	RGS7-Gao	Avidin bead fluor	RGS16-Gao	Avidin counter	RGS8-Gao single	RGS7-Gao confirm	RGS16-Gao single	RGS4-Gao confirm	RGS19-Gao single	others
Fc1ccccc1C1c2cccn2CCN1C(=S)Nc1ccc(Br)cc1 (configuration not stated)	101	15	99	?	13	100	.	.	.	.	.	.
N=c1c2c(-c3ccccc3)c(-c3ccccc3)n(Cc3ccco3)c2ncn1Cc1ccccc1	90	12	97	98	14	94	.	.	.	.	.	.
Nc1cc(=O)nc(SCC(=O)Nc2ccccc2Cl)n1-c1ccccc1	101	8	97	96	25	105	.	.	.	.	.	.
Cc1ccc[n+](CC(=O)Nc2cc(C(F)(F)F)ccc2N2CCOCC2)c1	102	25	103	104	26	105	.	.	.	.	.	.
O=c1cc(-c2ccccc2F)oc2ccccc12	98	18	97	94	6	94	.	.	.	.	.	.
O=C(NCc1ccco1)c1ccc(S(=O)(=O)N2CCCc3ccccc32)cc1	77	43	80	89	0	-44*	.	.	.	.	.	.	RGS4-Gao HTS=80*
COc1ccccc1OCc1nc(C#N)c(N2CCCC2)o1	16*	23	22*	13*	0	-34	0	98	92	97	95	91
COc1ccc(NC(=O)CC2SC(=Nc3ccccc3)NC2=O)c(OC)c1 (configuration not stated)	100	23	100	99	3	93	.	.	.	.	.	.
COC(=O)c1ccccc1NC(=S)N(Cc1ccc2c(c1)OCO2)Cc1cc2cc(C)ccc2[nH]c1=O	128	9	107	113	12	264*[activator]	-1	101	101	100	100	88	RGS4-Gao HTS=107*
COC(=O)c1cc(NC(=O)c2cccc(C(F)(F)F)c2)c(=O)oc1C	102	19	103	?	11	103	.	.	.	.	.	.
Cc1ccccc1/C=C/c1nc2ccccc2c(=O)[nH]1	42*	.	7.3*	?	0	14*	-2	102	100	102	102	108
COc1ccc(N(CC(=O)Nc2ccc(OC)c(Cl)c2)S(=O)(=O)c2c(C)noc2C)cc1	141*[activator]	16	116	116	9	227*[activator]	-2	101	101	104	102	97	RGS4-Gao HTS=116*
COC(=O)[C@H](Cc1ccccc1)NC(=O)N1CCN(c2ccc(F)cc2)CC1	107	.	94	?	3	110	.	.	.	.	.	.
CC(C)(C)C(=O)Nc1cccc(-c2ncon2)c1	99	.	98	?	3	101	.	.	.	.	.	.
C/C(=N/NC(=O)Cc1cccn1C)c1ccccc1	47*	22	71	46*	2	49	0	101	94	102	100	92	RGS4-Gao HTS=71*
CC1(C)CC(OC(=O)c2ccccc2)CC(C)(C)N1	101	9	100	102	18	102	.	.	.	.	.	.
CCOCCNC(=O)c1ccccc1C(=O)NCCOCC	102	9	110	99	16	123	.	.	.	.	.	.
COC(=O)c1ccc(NC(=O)COc2ccc([N+](=O)[O-])cc2)cc1	102	.	102	?	8	101	.	.	.	.	.	.
Cc1c(-c2n[nH]c(=S)n2-c2ccc(C(F)(F)F)cc2)nnn1-c1ccccc1	97	9	101	101	3	103	.	.	.	.	.	.
Cc1c(-c2n[nH]c(=S)n2-c2ccc(Br)cc2)nnn1-c1ccc(Cl)cc1	102	14	110	.	.	103	-2	86	98	86	90	67
CC(NC(=O)Cc1ccc(-c2ccccc2)cc1)c1ccccc1 (configuration not stated)	106	24	152*[activator]	263*[activator]	358*	222	-2	96	123	93	98	100
O=C(NCCc1c[nH]c2ccccc12)c1c(Cl)nc2sccn12	17*	21	30*	19*	-1	2.2*	-1	114	125	109	110	103
CCC(C)NC(=O)CN(c1cc(Cl)cc(Cl)c1)S(C)(=O)=O (configuration not stated)	102	9	101	101	11	102	.	.	.	.	.	.
O=C(CC1SC(=Nc2ccc(OC(F)F)cc2)N(CCC2=CCCCC2)C1=O)Nc1ccccc1F (configuration not stated)	77	3	89	89	7	25*	0	105	99	108	103	104	RGS4-Gao HTS=89*
COC(=O)c1ccc(C(=O)OC)c(NC(=O)CSc2ccccn2)c1	100	21	107	157*[activator]	87*	101	1	98	101	100	100	108	RGS4-Gao HTS=107*
COc1ccc(C(=O)c2ccc(OC)c(Br)c2)cc1Br	131	11	120	120	4	254*[activator]	0	99	101	98	100	89	RGS4-Gao HTS=120*
COc1cc2[nH]c(=S)n(C3CCCC3)c(=O)c2cc1OC	117	41	99	108	4	182*[activator]	3	104	104	102	103	116	RGS4-Gao HTS=99*

Source: PubChem (NMMLSC)
